Measured values from PubChem BioAssay (NCI).
Compounds without any hit were thinned out: in the full panel of roughly 79,000, 15% have a hit. Unmarked numbers belong to inactive results. Activity calls are given as the source filed them. No stated cut-off is given here; in the data, active means growth inhibition above about 70%; inactive means the rest.

Key:
[1] = NCI Yeast Anticancer Drug Screen. Data for the rad52 strain (AID 147);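 further: 0% = growth of vehicle-treated control cultures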; details: S. cerevisiae rad52 mutant growth inhibition, stronger effect = higher value
Procedure, shortened: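 Genetically altered yeast (DNA damage repair defect) treated with compound; inhibition calculated relative to vehicle.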

[2] = NCI Yeast Anticancer Drug Screen. Data for the wt1 strain (AID 149);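 further: 0% = growth of vehicle-treated wt1 cultures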; details: S. cerevisiae wt1 strain (SPY 50644) growth inhibition, stronger effect = higher value
Procedure, shortened: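 The wt1 strain was treated with compounds, and growth was compared with vehicle-treated cultures to give inhibition.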

[3] = NCI Yeast Anticancer Drug Screen. Data for the rad50EPP+ strain (AID 151);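 further: 0% = growth of vehicle-treated control cultures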; details: S. cerevisiae rad50 mutant strain, stronger effect = higher value
Procedure, shortened: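 Strain rad50EPP+; compound exposure; % growth inhibition vs vehicle.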

[4] = NCI Yeast Anticancer Drug Screen. Data for the mgt1 strain (AID 153); details: S. cerevisiae mgt1 mutant growth inhibition, stronger effect = higher value
Procedure, shortened: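 Read-out: yeast growth inhibition vs vehicle control. Strain mgt1, drawn from a panel altered in DNA damage repair or cell cycle control.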

[5] = NCI Yeast Anticancer Drug Screen. Data for the rad50 strain (AID 155);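 further: 0% = growth of vehicle-only cultures of the same strain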; details: S. cerevisiae rad50 strain growth inhibition, stronger effect = higher value
Procedure, shortened: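 Cells are treated with compound, grown, and their growth is then scored against vehicle-only cultures of the same repair-deficient yeast strain.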

[6] = NCI Yeast Anticancer Drug Screen. Data for the mec2-1 strain (AID 157); details: S. cerevisiae mec2-1 strain, stronger effect = higher value
Procedure, shortened: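 Cells of the genetically defined mec2-1 yeast strain are incubated with test compound. Inhibition of growth is calculated against vehicle-treated controls.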

[7] = NCI Yeast Anticancer Drug Screen. Data for the rad14 strain (AID 159);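 further: 0% = growth of vehicle-treated control cultures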; details: S. cerevisiae rad14 strain growth inhibition, stronger effect = higher value
Procedure, shortened: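 Readout: yeast growth inhibition, referenced to vehicle-only cultures. Strain bears a defined alteration in DNA damage repair.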

[8] = NCI Yeast Anticancer Drug Screen. Data for the sgs1 mgt1 strain (AID 161);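 further: 0% = growth of cultures given vehicle only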; details: S. cerevisiae sgs1 mgt1 strain, stronger effect = higher value
Procedure, shortened: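 Genetically altered yeast, compound exposure, growth inhibition relative to vehicle.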

[9] = NCI Yeast Anticancer Drug Screen. Data for the CLN2oe strain (AID 163);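 further: 0% = growth of vehicle-only control cultures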; details: S. cerevisiae CLN2oe strain, stronger effect = higher value
Procedure, shortened: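 Strain altered in cell-cycle control, incubated with compound; growth compared to solvent-treated controls.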

[10] = NCI Yeast Anticancer Drug Screen. Data for the cln2 rad14 strain (AID 165);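 further: 0% = growth equal to vehicle treated cultures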; details: S. cerevisiae cln2 rad14 strain, stronger effect = higher value
Procedure, shortened: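 The screen exposed genetically defined yeast (cln2 rad14) to test compounds and scored growth inhibition relative to vehicle-treated controls.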

[11] = NCI Yeast Anticancer Drug Screen. Data for the bub3 strain (AID 167); details: S. cerevisiae bub3 mutant strain, stronger effect = higher value
Procedure, shortened: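 Part of a panel of yeast mutants defective in DNA damage repair or cell cycle regulation. Each strain is grown with compound, and inhibition is calculated relative to solvent-treated cultures.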

[12] = NCI Yeast Anticancer Drug Screen. Data for the wt2 strain (AID 169);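 further: 0% = growth of vehicle-treated yeast cultures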; details: S. cerevisiae wt2 strain growth inhibition, stronger effect = higher value
Procedure, shortened: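 Steps: yeast strain treated with compound; growth recorded; inhibition calculated relative to cultures given vehicle alone.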

[13] = NCI Yeast Anticancer Drug Screen. Data for the mlh1 strain (AID 171);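 further: 0% = growth of vehicle-treated control cultures of the same strain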; details: S. cerevisiae mlh1 strain growth inhibition, stronger effect = higher value
Procedure, shortened: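 Yeast screen: mutant strain plus compound, growth scored against vehicle control wells.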

[14] = NCI Yeast Anticancer Drug Screen. Data for the sgs1 strain (AID 173);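 further: 0% = growth of vehicle-only control cultures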; details: S. cerevisiae sgs1 mutant, stronger effect = higher value
Procedure, shortened: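 Inhibition of yeast growth served as the measure. The mutant strain was treated with each compound, and growth was normalised to cultures receiving vehicle alone.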

[15] = NCI Yeast Anticancer Drug Screen. Data for the mlh1 rad18 strain (AID 175); details: S. cerevisiae mlh1 rad18 strain growth inhibition, stronger effect = higher value
Procedure, shortened: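 Compound-treated yeast growth, normalised to vehicle controls. Strain bears defined DNA repair mutations.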

[16] = NCI Yeast Anticancer Drug Screen. Data for the rad18 strain (AID 177); details: S. cerevisiae rad18 mutant growth inhibition, stronger effect = higher value
Procedure, shortened: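 Inhibition values reflect reduced yeast growth compared with vehicle-treated controls, using a strain engineered with a DNA damage repair defect.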

[17] = at 5.0 µM (retest, dose inferred, filed as 0.5)
[18] = at 50.0 µM (retest, dose inferred, filed as 5.0)

CCC1(O)C(=O)OCc2c1cc1n(c2=O)Cc2cc3ccccc3nc2-1 (stereo unspecified)
growth inhibition ([1]; at 1.2 µM): 73% (active)
growth inhibition ([1]; at 3.7 µM): 92% (active)
growth inhibition ([1]; at 11.0 µM): 95% (active)
growth inhibition ([1]; at 33.0 µM): 94% (active)
growth inhibition ([1]; at 100.0 µM): 95% (active)
growth inhibition ([2]; at 1.2 µM): -3%
growth inhibition ([2]; at 3.7 µM): 28%
growth inhibition ([2]; at 11.0 µM): 15%
growth inhibition ([2]; at 33.0 µM): 5%
growth inhibition ([2]; at 100.0 µM): 13%
growth inhibition ([3]; at 1.2 µM): 29%
growth inhibition ([3]; at 3.7 µM): 54%
growth inhibition ([3]; at 11.0 µM): 70% (active)
growth inhibition ([3]; at 33.0 µM): 75% (active)
growth inhibition ([3]; at 100.0 µM): 86% (active)
growth inhibition ([4]; at 1.2 µM): -11%
growth inhibition ([4]; at 3.7 µM): -3%
growth inhibition ([4]; at 11.0 µM): -4%
growth inhibition ([4]; at 33.0 µM): -3%
growth inhibition ([4]; at 100.0 µM): 10%
growth inhibition ([5]; at 1.2 µM): 74% (active)
growth inhibition ([5]; at 3.7 µM): 91% (active)
growth inhibition [5, 17]: 94% (active)
growth inhibition ([5]; at 11.0 µM): 95% (active)
growth inhibition ([5]; at 33.0 µM): 94% (active)
growth inhibition [5, 18]: 96% (active)
growth inhibition ([5]; at 50.0 µM): 86.2% (active)
growth inhibition ([5]; at 100.0 µM): 94% (active)
growth inhibition ([6]; at 1.2 µM): -9%
growth inhibition ([6]; at 3.7 µM): -2%
growth inhibition [6, 17]: 21%
growth inhibition ([6]; at 11.0 µM): 23%
growth inhibition ([6]; at 33.0 µM): 36%
growth inhibition [6, 18]: 89% (active)
growth inhibition ([6]; at 50.0 µM): 77.2% (active)
growth inhibition ([6]; at 100.0 µM): 82% (active)
growth inhibition ([7]; at 1.2 µM): -4%
growth inhibition ([7]; at 3.7 µM): 7%
growth inhibition ([7]; at 11.0 µM): 5%
growth inhibition ([7]; at 33.0 µM): 12%
growth inhibition ([7]; at 100.0 µM): 24%
growth inhibition [8, 17]: 23%
growth inhibition [8, 18]: 56%
growth inhibition ([8]; at 50.0 µM): 47.5%
growth inhibition ([9]; at 1.2 µM): 12%
growth inhibition ([9]; at 3.7 µM): 26%
growth inhibition ([9]; at 11.0 µM): 33%
growth inhibition ([9]; at 33.0 µM): 18%
growth inhibition ([9]; at 100.0 µM): 41%
growth inhibition [10, 17]: 6%
growth inhibition [10, 18]: 27%
growth inhibition ([10]; at 50.0 µM): 19.3%
growth inhibition ([11]; at 1.2 µM): -14%
growth inhibition ([11]; at 3.7 µM): 9%
growth inhibition [11, 17]: 12%
growth inhibition ([11]; at 11.0 µM): -3%
growth inhibition ([11]; at 33.0 µM): 1%
growth inhibition [11, 18]: 27%
growth inhibition ([11]; at 50.0 µM): -24.9%
growth inhibition ([11]; at 100.0 µM): 10%
growth inhibition ([12]; at 1.2 µM): 6%
growth inhibition ([12]; at 3.7 µM): 4%
growth inhibition ([12]; at 11.0 µM): -1%
growth inhibition ([12]; at 33.0 µM): 1%
growth inhibition ([12]; at 100.0 µM): 10%
growth inhibition ([13]; at 1.2 µM): -5%
growth inhibition ([13]; at 3.7 µM): 13%
growth inhibition ([13]; at 11.0 µM): 15%
growth inhibition ([13]; at 33.0 µM): 2%
growth inhibition ([13]; at 100.0 µM): 15%
growth inhibition ([14]; at 1.2 µM): 1%
growth inhibition ([14]; at 3.7 µM): 15%
growth inhibition ([14]; at 11.0 µM): 23%
growth inhibition ([14]; at 33.0 µM): 35%
growth inhibition ([14]; at 100.0 µM): 48%
growth inhibition [15, 17]: 36%
growth inhibition [15, 18]: 70% (active)
growth inhibition ([15]; at 50.0 µM): -27.3%
growth inhibition ([16]; at 1.2 µM): -6%
growth inhibition ([16]; at 3.7 µM): 15%
growth inhibition ([16]; at 11.0 µM): 21%
growth inhibition ([16]; at 33.0 µM): 4%
growth inhibition ([16]; at 100.0 µM): 7%

[O-][n+]1c2cccc(O)c2[n+]([O-])c2cccc(O)c21
growth inhibition ([1]; at 1.2 µM): 23%
growth inhibition ([1]; at 3.7 µM): 57%
growth inhibition ([1]; at 11.0 µM): 89% (active)
growth inhibition ([1]; at 33.0 µM): 93% (active)
growth inhibition ([1]; at 100.0 µM): 95% (active)
growth inhibition ([2]; at 1.2 µM): 2%
growth inhibition ([2]; at 3.7 µM): 2%
growth inhibition ([2]; at 11.0 µM): 7%
growth inhibition ([2]; at 33.0 µM): 10%
growth inhibition ([2]; at 100.0 µM): 15%
growth inhibition ([3]; at 1.2 µM): 25%
growth inhibition ([3]; at 3.7 µM): 63%
growth inhibition ([3]; at 11.0 µM): 89% (active)
growth inhibition ([3]; at 33.0 µM): 94% (active)
growth inhibition ([3]; at 100.0 µM): 96% (active)
growth inhibition ([4]; at 1.2 µM): 3%
growth inhibition ([4]; at 3.7 µM): 10%
growth inhibition ([4]; at 11.0 µM): 8%
growth inhibition ([4]; at 33.0 µM): 2%
growth inhibition ([4]; at 100.0 µM): 18%
growth inhibition ([5]; at 1.2 µM): 24%
growth inhibition ([5]; at 3.7 µM): 55%
growth inhibition [5, 17]: 15%
growth inhibition ([5]; at 11.0 µM): 85% (active)
growth inhibition ([5]; at 33.0 µM): 92% (active)
growth inhibition [5, 18]: 95% (active)
growth inhibition ([5]; at 50.0 µM): 86.4% (active)
growth inhibition ([5]; at 100.0 µM): 95% (active)
growth inhibition ([6]; at 1.2 µM): 3%
growth inhibition ([6]; at 3.7 µM): 9%
growth inhibition [6, 17]: 15%
growth inhibition ([6]; at 11.0 µM): 18%
growth inhibition ([6]; at 33.0 µM): 26%
growth inhibition [6, 18]: 80% (active)
growth inhibition ([6]; at 50.0 µM): 35.8%
growth inhibition ([6]; at 100.0 µM): 46%
growth inhibition ([7]; at 1.2 µM): 2%
growth inhibition ([7]; at 3.7 µM): 23%
growth inhibition ([7]; at 11.0 µM): 12%
growth inhibition ([7]; at 33.0 µM): 20%
growth inhibition ([7]; at 100.0 µM): 38%
growth inhibition [8, 17]: 6%
growth inhibition [8, 18]: 81% (active)
growth inhibition ([8]; at 50.0 µM): 35%
growth inhibition ([9]; at 1.2 µM): 0%
growth inhibition ([9]; at 3.7 µM): 0%
growth inhibition ([9]; at 11.0 µM): 3%
growth inhibition ([9]; at 33.0 µM): 11%
growth inhibition ([9]; at 100.0 µM): 11%
growth inhibition [10, 17]: 65%
growth inhibition [10, 18]: 94% (active)
growth inhibition ([10]; at 50.0 µM): 82.8% (active)
growth inhibition ([11]; at 1.2 µM): 4%
growth inhibition ([11]; at 3.7 µM): 3%
growth inhibition [11, 17]: 0%
growth inhibition ([11]; at 11.0 µM): 0%
growth inhibition ([11]; at 33.0 µM): 3%
growth inhibition [11, 18]: 72% (active)
growth inhibition ([11]; at 50.0 µM): 42.8%
growth inhibition ([11]; at 100.0 µM): 1%
growth inhibition ([12]; at 1.2 µM): 2%
growth inhibition ([12]; at 3.7 µM): 5%
growth inhibition ([12]; at 11.0 µM): 11%
growth inhibition ([12]; at 33.0 µM): 12%
growth inhibition ([12]; at 100.0 µM): 24%
growth inhibition ([13]; at 1.2 µM): 3%
growth inhibition ([13]; at 3.7 µM): 0%
growth inhibition ([13]; at 11.0 µM): 11%
growth inhibition ([13]; at 33.0 µM): 18%
growth inhibition ([13]; at 100.0 µM): 44%
growth inhibition ([14]; at 1.2 µM): 6%
growth inhibition ([14]; at 3.7 µM): 14%
growth inhibition ([14]; at 11.0 µM): 31%
growth inhibition ([14]; at 33.0 µM): 46%
growth inhibition ([14]; at 100.0 µM): 66%
growth inhibition [15, 17]: -7%
growth inhibition [15, 18]: 94% (active)
growth inhibition ([15]; at 50.0 µM): 57.2%
growth inhibition ([16]; at 1.2 µM): 31%
growth inhibition ([16]; at 3.7 µM): 75% (active)
growth inhibition ([16]; at 11.0 µM): 92% (active)
growth inhibition ([16]; at 33.0 µM): 94% (active)
growth inhibition ([16]; at 100.0 µM): 94% (active)
